The results in this text go back to PubChem BioAssay (NCI).

Experiment [1] in a line: NCI Yeast Anticancer Drug Screen. Data for the rad50 strain (AID 155).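 Further: 0% = growth of vehicle-only cultures of the same strain.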 The following applies: S. cerevisiae rad50 strain growth inhibition, active compounds read high. The method in brief: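 A DNA repair-deficient yeast mutant serves as the test organism; compound-induced growth inhibition is calculated against vehicle-treated cells.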
The nature of experiment [2]: NCI Yeast Anticancer Drug Screen. Data for the mec2-1 strain (AID 157). The following applies: S. cerevisiae mec2-1 strain, active compounds read high. The method in brief:
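Readout is yeast growth inhibition, normalised to vehicle-treated controls, in the mec2-1 strain exposed to compound.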

A short description of experiment [3]: NCI Yeast Anticancer Drug Screen. Data for the sgs1 mgt1 strain (AID 161).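 Further: 0% = growth of cultures given vehicle only.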 The following applies: S. cerevisiae sgs1 mgt1 strain, active compounds read high. Summed up: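 Percent growth inhibition was derived by comparing compound-exposed mutant yeast with vehicle-exposed cultures. The strain carries alterations in DNA damage repair.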
Experiment [4] is described as follows: NCI Yeast Anticancer Drug Screen. Data for the cln2 rad14 strain (AID 165).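 Further: 0% = growth equal to vehicle treated cultures.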 The following applies: S. cerevisiae cln2 rad14 strain, active compounds read high. Summed up: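 Relative to vehicle controls, growth inhibition of compound-treated cln2 rad14 yeast was recorded.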
Experiment [5] in a line: NCI Yeast Anticancer Drug Screen. Data for the bub3 strain (AID 167). The conditions noted are these: S. cerevisiae bub3 mutant strain, active compounds read high. Summed up:
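Inhibition values come from growth of compound-treated mutant yeast normalised to vehicle-treated controls.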

Experiment [6] can be described thus: NCI Yeast Anticancer Drug Screen. Data for the mlh1 rad18 strain (AID 175). The following applies: S. cerevisiae mlh1 rad18 strain growth inhibition, active compounds read high. Summed up:
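Test agents were incubated with a yeast strain of defined genotype (DNA damage repair defect). Inhibition of growth was derived by comparison with vehicle-exposed cultures.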

Setting [7] is: at 5.0 µM (retest, dose inferred, filed as 0.5).
Setting [8] is: at 50.0 µM (retest, dose inferred, filed as 5.0).

This is part of a sample that, as a whole, favours compounds with a hit. Of some 79,000 tested, about 15% had one in any assay. A number with no mark means an inactive call. The source made the active and inactive calls. No stated cut-off is given here; in the data, active means growth inhibition above about 70%; inactive means the rest.

Regarding `CCOC(=O)/C(=C\c1ccc(-c2ccccc2)cc1)C(C)=O`, the growth inhibition in experiment [1] (setting [7]) is 0%; in experiment [1] (setting [8]), 93% (active); in experiment [1] (at 50.0 µM), 67.1%; in experiment [2] (setting [7]), -27%; in experiment [2] (setting [8]), 95% (active); in experiment [2] (at 50.0 µM), 73.5% (active). Besides, the growth inhibition in experiment [3] (setting [7]) is 21%; in experiment [3] (setting [8]), 92% (active); in experiment [3] (at 50.0 µM), 81.2% (active); in experiment [4] (setting [7]) it was 1%; in experiment [4] (setting [8]), 85% (active); in experiment [4] (at 50.0 µM), 45.5%. In addition, the growth inhibition in experiment [5] (setting [7]) was 16%; in experiment [5] (setting [8]), 96% (active); in experiment [5] (at 50.0 µM) it was 66.9%; in experiment [6] (setting [7]), -27%; in experiment [6] (setting [8]), 94% (active); in experiment [6] (at 50.0 µM), 76.6% (active).
On to `CN(C)c1ccc(C(=C2C=CC(=[N+](C)C)C=C2)c2ccc(N(C)C)cc2)cc1` (tested in a mixture with another compound), for which the growth inhibition is 98% (active) in experiment [1] (setting [7]); 90% (active) in experiment [1] (setting [8]); 87.5% (active) in experiment [1] (at 50.0 µM); 99% (active) in experiment [2] (setting [7]); 93% (active) in experiment [2] (setting [8]); 88% (active) in experiment [2] (at 50.0 µM). The growth inhibition was 98% (active) in experiment [3] (setting [7]); 95% (active) in experiment [3] (setting [8]); 89.7% (active) in experiment [3] (at 50.0 µM); 99% (active) in experiment [4] (setting [7]); 95% (active) in experiment [4] (setting [8]); 87.7% (active) in experiment [4] (at 50.0 µM). For the same compound, the growth inhibition in experiment [5] (setting [7]) was 98% (active); in experiment [5] (setting [8]), 93% (active); in experiment [5] (at 50.0 µM) it was 88.5% (active); in experiment [6] (setting [7]) it was 98% (active); in experiment [6] (setting [8]), 91% (active); in experiment [6] (at 50.0 µM) it was 86.5% (active).
As to `NC(=O)NC(CC(=O)O)C(=O)O` (configuration not stated), the growth inhibition in experiment [1] (setting [7]) was -6%; in experiment [1] (setting [8]), 12%; in experiment [1] (at 50.0 µM), -19.9%; in experiment [2] (setting [7]) it was -7%; in experiment [2] (setting [8]), -4%; in experiment [2] (at 50.0 µM), -4.35%. The growth inhibition is -8% in experiment [3] (setting [7]); -5% in experiment [3] (setting [8]); -6% in experiment [3] (at 50.0 µM); -3% in experiment [4] (setting [7]); -4% in experiment [4] (setting [8]); 65.8% in experiment [4] (at 50.0 µM). The growth inhibition in experiment [5] (setting [7]) was 3%; in experiment [5] (setting [8]), -6%; in experiment [5] (at 50.0 µM), -29.8%; in experiment [6] (setting [7]), -8%; in experiment [6] (setting [8]) it was 4%; in experiment [6] (at 50.0 µM), -1.7%.
For `c1ccc(NCCSc2nc3ccccc3s2)cc1`, the growth inhibition was 6% in experiment [1] (setting [7]); 44% in experiment [1] (setting [8]); 42.3% in experiment [1] (at 50.0 µM); 9% in experiment [2] (setting [7]); 22% in experiment [2] (setting [8]); 27.4% in experiment [2] (at 50.0 µM). Also, the growth inhibition was 2% in experiment [3] (setting [7]); 80% (active) in experiment [3] (setting [8]); 26% in experiment [3] (at 50.0 µM); -21% in experiment [4] (setting [7]); 43% in experiment [4] (setting [8]); 8.55% in experiment [4] (at 50.0 µM). Moreover, the growth inhibition in experiment [5] (setting [7]) is 24%; in experiment [5] (setting [8]), 70% (active); in experiment [5] (at 50.0 µM) it was 81.6% (active); in experiment [6] (setting [7]) it was 8%; in experiment [6] (setting [8]), 77% (active); in experiment [6] (at 50.0 µM) it was 77.7% (active).
As for `C=C1C(=O)OC2C/C(C)=C/CC/C(C)=C/CCC3(COC(C)=O)OC3CC12` (configuration not stated), the growth inhibition in experiment [1] (setting [7]) was 4%; in experiment [1] (setting [8]), 98% (active); in experiment [1] (at 50.0 µM) it was 92.7% (active); in experiment [2] (setting [7]), 14%; in experiment [2] (setting [8]), 98% (active); in experiment [2] (at 50.0 µM), 94.2% (active). Also, the growth inhibition in experiment [3] (setting [7]) was 10%; in experiment [3] (setting [8]), 97% (active); in experiment [3] (at 50.0 µM), 94.2% (active); in experiment [4] (setting [7]), 1%; in experiment [4] (setting [8]), 95% (active); in experiment [4] (at 50.0 µM), 92.5% (active). The growth inhibition in experiment [5] (setting [7]) is 11%; in experiment [5] (setting [8]), 97% (active); in experiment [5] (at 50.0 µM) it was 93.2% (active); in experiment [6] (setting [7]), 37%; in experiment [6] (setting [8]), 98% (active); in experiment [6] (at 50.0 µM), 92.8% (active).
`CSC(=S)NN=C1CCCCC1`: the growth inhibition in experiment [1] (setting [7]) is 59%; in experiment [1] (setting [8]) it was 97% (active); in experiment [1] (at 50.0 µM), 90.9% (active); in experiment [2] (setting [7]), 47%; in experiment [2] (setting [8]), 98% (active); in experiment [2] (at 50.0 µM) it was 88.5% (active). Moreover, the growth inhibition in experiment [3] (setting [7]) is 49%; in experiment [3] (setting [8]) it was 97% (active); in experiment [3] (at 50.0 µM) it was 93.8% (active); in experiment [4] (setting [7]) it was 9%; in experiment [4] (setting [8]), 78% (active); in experiment [4] (at 50.0 µM), 58.6%. The growth inhibition in experiment [5] (setting [7]) is 81% (active); in experiment [5] (setting [8]) it was 97% (active); in experiment [5] (at 50.0 µM), 93.7% (active); in experiment [6] (setting [7]) it was 55%; in experiment [6] (setting [8]), 96% (active); in experiment [6] (at 50.0 µM), 90.8% (active).
As to `O=C(CN(Cc1ccccc1)Cc1ccccc1)c1ccccc1`, the growth inhibition in experiment [1] (setting [7]) is -2%; in experiment [1] (setting [8]) it was 31%; in experiment [1] (at 50.0 µM), 19.6%; in experiment [2] (setting [7]), 1%; in experiment [2] (setting [8]), 34%; in experiment [2] (at 50.0 µM), -1.8%. For the same compound, the growth inhibition in experiment [3] (setting [7]) is -2%; in experiment [3] (setting [8]), 33%; in experiment [3] (at 50.0 µM), 16.9%; in experiment [4] (setting [7]), 3%; in experiment [4] (setting [8]), 45%; in experiment [4] (at 50.0 µM) it was 1.75%. For the same compound, the growth inhibition is 4% in experiment [5] (setting [7]); 89% (active) in experiment [5] (setting [8]); 79.7% (active) in experiment [5] (at 50.0 µM); -1% in experiment [6] (setting [7]); 57% in experiment [6] (setting [8]); 15.4% in experiment [6] (at 50.0 µM).
For `Cn1c(N)c(NC(=O)CCl)c(=O)n(C)c1=O`, the growth inhibition was 21% in experiment [1] (setting [7]); 20% in experiment [1] (setting [8]); 16.4% in experiment [1] (at 50.0 µM); 3% in experiment [2] (setting [7]); 5% in experiment [2] (setting [8]); -5.8% in experiment [2] (at 50.0 µM). The growth inhibition in experiment [3] (setting [7]) was -13%; in experiment [3] (setting [8]) it was -2%; in experiment [3] (at 50.0 µM), -16.9%; in experiment [4] (setting [7]) it was 1%; in experiment [4] (setting [8]), 2%; in experiment [4] (at 50.0 µM), 12.8%. In addition, the growth inhibition was 8% in experiment [5] (setting [7]); 7% in experiment [5] (setting [8]); -2.45% in experiment [5] (at 50.0 µM); 7% in experiment [6] (setting [7]); 0% in experiment [6] (setting [8]); 16.9% in experiment [6] (at 50.0 µM).
For the compound `COC1/C=C/OC2(C)Oc3c(C)c(O)c4c(c3C2=O)C(=O)C=C(NC(=O)/C(C)=C\C=C\C(C)C(OC=O)C(C)C(O)C(C)C(OC(C)=O)C1C)C4=O` (configuration not stated), the growth inhibition in experiment [1] (setting [7]) was -15%; in experiment [1] (setting [8]), -4%; in experiment [1] (at 50.0 µM), 47%; in experiment [2] (setting [7]) it was 1%; in experiment [2] (setting [8]), 3%; in experiment [2] (at 50.0 µM), 53.5%. The growth inhibition in experiment [3] (setting [7]) is -12%; in experiment [3] (setting [8]), 29%; in experiment [3] (at 50.0 µM) it was 52.5%; in experiment [4] (setting [7]), -5%; in experiment [4] (setting [8]), 3%; in experiment [4] (at 50.0 µM), 79% (active). Moreover, the growth inhibition is -8% in experiment [5] (setting [7]); 5% in experiment [5] (setting [8]); 49.6% in experiment [5] (at 50.0 µM); 11% in experiment [6] (setting [7]); 27% in experiment [6] (setting [8]); 55.7% in experiment [6] (at 50.0 µM).
